# High-throughput results as filed in PubChem BioAssay.
# Many of the other results were omitted from the sample, so hits are more common in it than they were.
# TTR transcr act = TTR transcription activation, primary screen | AID 1117267 | hit rate 1.3% among 92,000 | SH-SY5Y TTR promoter Gaussia luciferase, luminescence; 100% = recombinant luciferase protein wells | activation, % at 16.7 µM;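 active = activation above the mean of all tested compounds plus 3 SD, cut at about 9.5% in these data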;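 note: cells exposed to compounds for one day before reading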
# TTR inh HuH7 = counter-screen for TTR activators: TTR transcription inhibitors in HuH7 cells; inhibition, % at 16.7 µM; AID 1117279; shares compounds with TTR transcr act; HuH7 TTR promoter-Gaussia luciferase reporter, luminescence; hit rate 4% among 1,100;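 active = average inhibition above the solvent-only control wells' mean plus 3 SD, cut at about 15% in these data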;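 note: inhibitors lower well luminescence so higher value means more inhibition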
# TTR up confirm = confirmation of human transthyretin transcription activators | SHSY5Y TTR promoter Gaussia luciferase, luminescence; 100% = purified Lucia enzyme wells, no cells | AID 1117280 | shares compounds with TTR transcr act | activation, % at 16.7 µM | 1,100 tested, under 10 active;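 active = mean activation above a set limit taken from the earlier primary screen, cut at about 11% in these data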
# Hits are given with their value; . = inactive; ! = repeats disagree.
SMILES,TTR transcr act,others
COc1ccc(Cl)cc1NC(=O)c1[nH]nc(OC)c1[N+](=O)[O-],.,
O=C(NCCc1ccccc1)OCc1cn(Cc2c(F)cccc2F)nn1,.,
Cc1ccc(NS(=O)(=O)c2cccc(C(=O)O)c2)cc1S(=O)(=O)N1CCCCC1,.,
O=C(c1ccccc1)N1CCN(C(=S)NCCc2ccccc2)CC1,.,
O=C1C[C@@H](O)[C@H](O)c2cccc(O)c21,.,
CC(C)CC(NC(=O)C(Cc1ccc(OCc2ccccc2)cc1)NC(=O)OC(C)(C)C)C(N)=O (stereo not drawn),.,
CN(Cc1ccccc1)C(=O)OCc1cn(Cc2ccc(Cl)cc2)nn1,.,
Cc1[nH]c2ccccc2c1C(=O)CSc1nc2ncc(Cl)cc2[nH]1,.,
COc1ccc(/C=N\NC(=O)CCc2c(C)n[nH]c2C)c(OC)c1OC,.,
CCCC1CCC2(CCCN2CCOC(=S)Nc2ccccc2Br)CC1 (stereo not drawn),.,
O=C(O)C1CCCCC1C(=O)Nc1ccc(F)c(F)c1 (stereo not drawn),11.9,TTR inh HuH7=.;TTR up confirm=.
CCN(CC)S(=O)(=O)c1ccc(N2CCOCC2)c(NC(=O)Cc2ccc(Cl)cc2)c1,.,
O=C(NNc1nc(N2CCOCC2)nc(N2CCOCC2)n1)c1ccccc1,23.3,TTR inh HuH7=.;TTR up confirm=.
Cn1cnnc1SCC(=O)Nc1ccc(Cl)cc1,13,TTR inh HuH7=.;TTR up confirm=.
O=C1CCC(=O)N1c1ccccc1,.,
C[C@@H]1[C@@H](O)C[C@@]2(C[C@H](O)c3cc(F)ccc3O2)O[C@H]1c1ccccc1Cl,.,
COc1ccc(C(=O)C2CCN(C(=O)c3ccco3)CC2)cc1,10.7,TTR inh HuH7=.;TTR up confirm=.
Cc1ccccc1C(=O)n1ccc2ccc(-c3ccc4ccn(Cc5ccccc5)c4c3)cc21,.,
O=C(OCc1cn(Cc2cccc(F)c2F)nn1)N1CCOCC1,.,
O=[N+]([O-])c1ccc(N/N=C2/CCCCC2c2ccccn2)cc1 (stereo not drawn),.,
COc1cc(NC(=O)c2cnn3c(C)cc(C)nc23)cc(OC)c1OC,.,
O=C1CN(C(=O)OCc2ccccc2)c2ccccc2N1,14,TTR inh HuH7=.;TTR up confirm=.
O=C(NCc1ccc(F)cc1)c1cc(-c2ccncc2)nc2ccccc12,.,
Cn1c(=O)cc(OCCCC(=O)Nc2cc(-c3ccncc3)ccn2)c2ccccc21,.,
CCCCn1c2c(cc(C(=O)OC)c1=O)C(=O)CCC2,23.5,TTR inh HuH7=.;TTR up confirm=.
SMILES,TTR transcr act,others
O=C(NCCc1c[nH]c2ccccc12)OCc1cn(-c2ccc(F)cc2)nn1,.,
COc1ccc(CNC(=O)C(OC(=O)c2ccco2)c2ccccc2F)cc1 (stereo not drawn),.,
CSCC(=O)Nc1cc(C)on1,.,
CCC[C@H]1[C@@H](OC(=O)Oc2ccc([N+](=O)[O-])cc2)CC[C@@]23CCCN2C(=O)CCC[C@@H]13,.,
CCS(=O)(=O)N1Cc2ccccc2CC1C(=O)Nc1ncc(C)s1 (stereo not drawn),.,
O=C(CSc1nnc(CNC(=O)c2c(F)cccc2F)o1)Nc1ccc2c(c1)OCO2,.,
C#CCNC(=O)C[C@H]1C[C@@]2(C(=O)OC)C(=C[C@H](C(C)C)O[C@@H]2C2CC2)N(Cc2ccc3c(c2)OCO3)C1=O,.,
Cn1cnc(Sc2ncnc3nc[nH]c23)c1[N+](=O)[O-],38,TTR inh HuH7=.;TTR up confirm=.
CCCC1CCC2(CC1)CCC2OC(=O)Nc1cccc(C(F)(F)F)c1 (stereo not drawn),.,
COc1ccccc1CNC(=O)c1cc(-c2ccccc2C)nn1CC1CC(c2cccnc2)=NO1 (stereo not drawn),.,
CN(Cc1ccccc1)C(=O)OCc1cn(Cc2ccccc2C(F)(F)F)nn1,.,
CCOC(=O)CCCNC(=O)OCCCN1CCC2(CCC(c3ccccc3)CC2)C1=O (stereo not drawn),.,
CC(C)CC(O)(CC(C)C)c1cn(C(=O)N(c2ccccc2)c2ccccc2)nn1,.,
O=C(N/N=C\C=C\c1ccco1)c1cc(-c2ccc3ccccc3c2)n[nH]1,.,
C[C@@H]1CN([C@H](C)CO)C(=O)c2cc(NC(=O)Cc3cn(C)c4ccccc34)ccc2O[C@H]1CN(C)C(=O)Nc1ccc2c(c1)OCO2,.,
CC(C)CC1(C)NC(=O)N(CC(=O)Nc2ccc3c(c2)CCC3)C1=O (stereo not drawn),11.1,TTR inh HuH7=.;TTR up confirm=.
O=[N+]([O-])c1cccc(-c2noc3c2-c2nc(Cc4cccc5ccccc45)sc2CC3)c1,34,TTR inh HuH7=.;TTR up confirm=.
Cc1ccc(-c2nc(N)sc2CC(=O)OCC(=O)NC2CCCC(C)C2C)cc1 (stereo not drawn),15,TTR inh HuH7=.;TTR up confirm=.
CCOC(=O)C1(Cc2ccccc2)CCN(Cc2cn[nH]c2-c2ccccc2)CC1,.,
COc1ccccc1CC(NC(C)=O)C(=O)NC1CCN(C(=O)Nc2ccc(F)cc2)CC1 (stereo not drawn),.,
COc1cc(NC(=O)c2ccccn2)ccc1NC(=O)c1ccccc1Cl,.,
CC1CC1C(=O)OCC(=O)Nc1ccc(N=Nc2ccccc2)cc1 (stereo not drawn),.,
CC(=O)c1ccc(Nc2cc(C)nc3ncnn23)cc1,.,
COC(=O)C[C@@H]1CC[C@H]2[C@@H](COc3ccc(NC(=O)Nc4ccccc4Cl)cc3C(=O)N2C)O1,.,
COC(=O)CC1C(=O)NCCN1C(=S)Nc1cccc(C)c1 (stereo not drawn),.,
SMILES,TTR transcr act,others
Cn1cnc([N+](=O)[O-])c1Sc1ncnc2nc[nH]c12,.,
CC(C)(C)S(=O)N1C[C@H]2CC(=O)C(CCO)=C2[C@@H]1CCO (stereo partly drawn),.,
O=C(COc1ncnc2ccccc12)Nc1cc([N+](=O)[O-])ccc1Cl,38,TTR inh HuH7=.;TTR up confirm=.
COC(=O)c1ccc(NC(=O)CN2CCN(CCO)CC2)cc1,.,
CCOc1ccc(N=C2SCC(=O)N2CC)cc1,18,TTR inh HuH7=.;TTR up confirm=.
COc1ccc(C)c(NC(=O)[C@@H]2CCCN2S(=O)(=O)c2cccc3cccnc23)c1,.,
COC(=O)C1=CC[C@@H](NC(=O)OC(C)(C)C)[C@H](O)[C@H]1O[Si](C)(C)C(C)(C)C,.,
CCOCCCNC(=O)Cn1cnc2c(cnn2-c2ccc(F)cc2)c1=O,.,
